HepG2 tox: qHTS for Inhibitors of TGF-b: Cytotox Counterscreen; Potency, µM (series often up to 46.1 µM), for the others: top-dose activity change, negative = cytotoxicity, actives largely listed as cytotoxic; HepG2 CAGA-GFP viability, ATP luminescence, 18 h; AID 588856, 2011; 0.76% of 410,000 active
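CellTiter-Glo luminescence gave cytotoxicity after 18 hours at 37 degrees C. The cells were HepG2 CAGA-GFP in 1% FBS DMEM, stimulated with 500 pg/mL TGF-beta after compound addition. %Activity was normalised to no-cell wells (complete cell-killing) and DMSO (no toxicity), and curves were fitted and classified.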
Nrf2 inh: Nrf2 qHTS screen for inhibitors; A549 ARE-Fluc reporter, luciferase luminescence, 18-24 h; 2.1% of 360,000 active; Potency, µM (titrated, usually from 46 µM), without a hit: top-dose activity change, negative = inhibition, most hits filed as inhibitors; further: on the % scale 0 is the no-effect control and ±100 the full control effect; nearly all actives have a fitted effect of over 60% in size
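Two sequential reads on A549 ARE_Fluc cells exposed to compound for 18-24 h: a CellTiter-Fluor fluorescence read for viability, then a luciferase luminescence read for Nrf2/ARE activity.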
TGFb SMAD3 inh: qHTS for Inhibitors of TGF-b | 1.2% of 410,000 active | Potency, µM (titrated, usually from 46.1 µM), inactives show top-dose activity, negative = inhibition, usual class: inhibitors | AID 588855, 2011 | HepG2 CAGA-GFP TGF-b/SMAD3 reporter, GFP fluorescence, 18 h; TGF-beta stimulated, 500 pg/mL final; further: on the % scale 0 is the no-effect control and ±100 the full control effect; nearly all actives have a fitted effect of over 65% in size
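Read-out: total well GFP (ex488/em500-530) summed from mean per-cell fluorescence. Cells: HEPG2 CAGA-GFP, 1% FBS DMEM, 18 h at 37 degrees C with 500 pg/mL final TGF-beta. Unstimulated wells served as the full-inhibition control; stimulated DMSO wells = 0%.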
S2 tox: Viability Counterscreen for Primary qHTS for Inhibitors of ATXN expression; S2 cells (HEK-293 line with an ATXN2-luciferase reporter) viability, CellTiter-Fluor protease fluorescence, 24 h; Potency, µM (doses to about 56.7 µM), most hits filed as cytotoxic; 0.49% of 400,000 active; further: nearly all actives have a fitted effect of over 40% in size
ATXN2 expr inh: Primary qHTS for Inhibitors of ATXN expression; 0.72% of 360,000 active; HEK-293 ATXN2-luciferase reporter, luminescence, 24 h; Potency, µM (doses to about 57 µM), for the others: at the top dose activity change, negative = inhibition, actives largely listed as inhibitors; AID 1745845, 2022; further: on the % scale 0 is the no-effect control and ±100 the full control effect; nearly all actives have a fitted effect of over 55% in size
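ATXN2-luciferase reporter cells (luciferase flanked by upstream and downstream ATXN2 gene portions) were treated 24 h at 37 °C with compounds at up to 57 uM. SteadyGlo luminescence gave expression; GF-AFC fluorescence gave viability.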
A549 viability: Nrf2 qHTS screen for inhibitors: counterscreen for cytotoxicity; 0.16% of 390,000 active; A549 ARE-Fluc cells, CellTiter-Fluor viability, 18-24 h; AID 504648, 2011; Potency, µM (top dose mostly 46 µM), without a hit: top-dose activity change, negative = cytotoxicity, most hits filed as inhibitors; further: on the % scale 0 is the no-effect control and ±100 the full control effect
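A549 ARE-Fluc cells in 5% FBS OPTI-MEM, 5000 cells/well, rested 2 h then exposed to compounds in concentration-response for 18-24 h at 37 °C. Viability by CellTiter-Fluor fluorescence (Ex 405/Em 525) after 30 min; luciferase luminescence (BugLite, 15 min, RT) read afterwards.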
* marks the source's active call; other numbers are inactive results; i = inactive; ? = inconclusive; / = not tested or not shown; ! = not active in a repeat. This is a sample that favours compounds with a hit; in the whole collection about 3.8% have one here. The call rests on the fitted dose curve; in most records, active means well fitted curve in the direction sought with a large enough effect; inconclusive means small, poorly fitted or top-dose-only effect, or another doubt; inactive means no such curve, though single readings can be large; an effect the other way counts as inactive or inconclusive. Potency means the concentration at half of the fitted maximal effect.

SMILES	HepG2 tox	Nrf2 inh	TGFb SMAD3 inh	S2 tox	ATXN2 expr inh	A549 viability
c1ccc2c(CN3CCN(C4CCCCC4)CC3)c[nH]c2c1	-39%	8%	-3%	i	1%	-19%
CN1C(=O)c2ccccc2Sc2ccc(NC(=O)NCc3ccc(Cl)cc3)cc21	-3%	15µM*	-3%	/	/	-11%
CCNC(=O)[C@H]1O[C@@H](n2cnc3c(N)ncnc32)[C@H](O)[C@@H]1O	14%	17%	-15%	i	9%	-2%
C=C1C(=O)O[C@@H]2C[C@@H](C)[C@@H]3C=CC(=O)[C@@]3(C)[C@@H](O)[C@H]12	11µM*	3.7µM*	4µM*	/	1.8µM*	9.2µM*
CCOC(=O)Cn1c(=O)oc2cc(S(=O)(=O)Nc3cc(OC)cc(OC)c3)ccc21	-32%	16%	?	/	/	0%
O=C1NCN(c2ccccc2)C12CCN(CC1COc3ccccc3O1)CC2 (stereo unspecified)	/	/	/	i	2%	/
COc1ccc(Cn2c(N)c(C(=O)NCc3ccco3)c3nc4ccccc4nc32)cc1OC	-51%	?	16µM*	i	?	?
CCn1nc(/C=C/c2ccccc2)nc2c(=O)n(C)c(=O)nc1-2	0.89µM*	?	0.4µM*	/	?	5.8µM*
CCC(COC(=O)c1cc(OC)c(OC)c(OC)c1)(c1ccccc1)N(C)C (stereo unspecified)	-36%	21µM*!	17%	i	5%	0%
CC(C)(C)c1nc(N2CCN(C(=O)c3ccco3)CC2)c2nnn(Cc3ccccc3Cl)c2n1	-14%	18µM*	?	i	-32%	2%
O=Nc1c(O)c2ccccc2c2ccccc12	2.8µM*	23µM*	2.2µM*	16µM*	7.9µM*	?
CCCCCCC(=O)N/N=C/c1c(O)n(CCc2ccccc2)c(=O)[nH]c1=O	-13%	?	-18%	?	18µM*	-3%
CCOC(=O)[C@]12Cc3cc(Cl)ccc3[C@H]1N(C1CCCCC1)C(=O)c1cc(OC)ccc12	/	/	/	2µM*	2.2µM*	/
CCCCCCC(=O)N/N=C/c1c(O)n(C(C)CC)c(=S)[nH]c1=O (stereo unspecified)	-21%	15µM*	?	i	/	-6%
COC(=O)c1ccc(NC(=O)CSc2nc3ccc(N4C(=O)C5C6C=CC(C6)C5C4=O)cc3s2)cc1 (stereo unspecified)	-39%	18µM*	-6%	?	?	?
CCOC(=O)[C@]12Cc3cc(C)ccc3[C@H]1N(C1CCCCC1)C(=O)c1cc(OC)ccc12	/	/	/	4.5µM*	5µM*	/
COc1ccc2c(c1)[nH]c1c(C)nccc12	-11%	23µM*	?	i	3%	-7%
C[C@H](CO)N1C[C@H](C)[C@H](CN(C)S(=O)(=O)c2ccc(Cl)cc2)OCc2ccccc2-c2c(n(C)c3ccccc23)C1=O	-19%	/	?	?	?	/
COc1ccc(Oc2cc(NC(=O)c3nn(C)cc3[N+](=O)[O-])cc([N+](=O)[O-])c2)cc1	18µM*	-20%	10µM*	i	-4%	-15%
Nc1c(C(=O)NCc2ccco2)c2nc3ccccc3nc2n1Cc1ccc(F)cc1	6%	-16%	?	i	?	-21%
